Reference: PubChem BioAssay AID1508600 (Functional Genomics Laboratory (NCATS/FGL), 2020)
Hit rate of the full screen: of about 53,000 sequences, about 3,700 (7%) were called active. Shown is part of a subset that was picked to be rich in actives. Unmarked numbers belong to inactive results.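 Rule for the calls: active = gene knockdowns whose robust z-score for IL-1 alpha signal is at least 2 or at most -2, so actives lie on both sides; inactive = the rest.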

Experiment: Components of the Cytosolic LPS Sensing Pathway: Gene Identification via Genome-wide siRNA Screen;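 note: robust z of the log signal after scaling to non-targeting control siRNA wells of the plate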
Details: RAW264.7 macrophages, IL-1a HTRF, actives lie on both sides, screened at 100 nM (by protocol), cells primed 5 h with Pam3CSK4 first
Procedure, shortened: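 Mouse macrophage line RAW264.7 is transfected with siRNA (100 nM final), grown 48h, primed with TLR ligand Pam3CSK4 5 h and given intracellular LipidA 24 h. IL-1a in supernatant is read by HTRF and viability by luminescence.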

Row | Sequence | z-score
1 | GCCUUUGAUAGUGGUGAAUTT against F11r | -3 (active)
2 | GGUCUGUAUCCCACUUUUCTT against Dalrd3 | -2.15 (active)
3 | GGAAUUUUGGUAGGUUUUATT against Tlcd4 | 1.36
4 | GGAGAUUUAUACACACUUGTT against Snx17 | 0.615
5 | GGAACACAAAAGCAAAGAUTT against Prpf38b | 2.2 (active)
6 | GGAGCUCCUGUACGACUAUTT against Kmt5a | -1.66
7 | GGCCAAUCAAGAUAGCCACTT against Dnajc1 | 1.12
8 | GCCAAGAAAAUCAAGUCUCTT against Pknox2 | 0.892
9 | GCUUCGACAUUGUUAGUUATT against Ammecr1 | 0.322
10 | GCUCGAUAUCACAGAGAUUTT against Ces5a | -0.177
11 | GGUGGUUCACAAAUACUGUTT against Agtpbp1 | 0.264
12 | GAUCAACCUGAGCUCCAGUTT against Olfr25 | 2 (active)
13 | CGUAGGACUGAAUCAGCUUTT against Slc13a3 | -3.04 (active)
14 | GCGGGCCAUAAAGAGACAUTT against Timm17a | -0.164
15 | GGAGGUAACAACAACAGAATT against BC028528 | 0.7
16 | GGAAUUCUCUAUACCAAGATT against P2ry10b | 0.51
17 | GGAAAUGAGACGAAGGAGGTT against Kpna6 | -0.642
18 | GGCAUUUCAUGUAGCUAAATT against Spata18 | 2.04 (active)
19 | GGAGUUGAUUGAGGUAAAGTT against Mettl3 | -1.83
20 | GGAGCGAUCUGAAAAUUUGTT against Rasip1 | -0.365
21 | CCCACUGAUGCUAUUUCUATT against Rad1 | -2.57 (active)
22 | GCCUUGAACUAUGCAUAGATT against Eno2 | 1.7
23 | GGUUGAAAAUGUUGUCAGGTT against Atpsckmt | -0.733

Row | Sequence | z-score
24 | GCCAGUGGAUGUUCAGAAUTT against Ccdc73 | 0.019
25 | GGUGUAUAGCUGUUGUGGGTT against Dennd2d | -1.41
26 | GGAGAUCACUAUGUUCUGATT against Ivd | 1.46
27 | GGCCAUAUCUUAAAGUUAATT against Hcfc1r1 | -0.246
28 | GCUCAUGUAUGUGAAUUUGTT against Ptx3 | -1.25
29 | GGACUCAACUGCACUGUUGTT against Izumo4 | -2.37 (active)
30 | GGCCUUUGAUGACUUCAUCTT against Cacna1h | 0.904
31 | GGACCAAGGAGCAUUGAAATT against Fkbp7 | 1.06
32 | GGCUUUAUCAGAUCCAACCTT against Tmem108 | 2.47 (active)
33 | GCGAUUUAUUGCCAAGCCCTT against Cers5 | 0.596
34 | CCCUCAAAGUCAUUUCAAATT against Cfap43 | -1.61
35 | GGAUCCUAAAACUGAGGAATT against Crtc2 | 0.22
36 | GGAAUGGAUAAAAACAUUGTT against Tank | 1.27
37 | GGACCAUCACUUCCAGCUATT against Rab1b | -0.726
38 | GGACAACUUUGAGGAGAUGTT against Tubg2 | 3.23 (active)
39 | GGAGUGAUGUCUUCACUGATT against Snx31 | -1.12
40 | GGCACACAAUUUUCACUGATT against Pcdhb9 | 0.315
41 | GGUGGCAGUCACCAUUCUUTT against Il17rd | -0.364
42 | GGAAGAAUGUAGGAGGAAGTT against Sln | 0.246
43 | GCCAUGUGAUCGAAUCCAGTT against Clip2 | -0.0773
44 | GGCUAAUGCUCCUUCAUGUTT against Myo18a | -0.439
45 | GGUGAUCAAUCCUCUAAUATT against Eid2 | 2.61 (active)
46 | GGAAGAAUGUGGGUAAAGATT against Gimap9 | -2.01 (active)

Row | Sequence | z-score
47 | GUAGAAGAUGGAAUUUUUGTT against Rpl22l1 | 0.048
48 | CCAUGGCUUACGAGAGACATT against Mavs | -0.884
49 | GGAACUACUACUCACCUAUTT against Trhr | -0.776
50 | GGCACCAUCUACGACUAUGTT against Gpx5 | -0.649
51 | GCUGCUCAAACAUAAUGAATT against Osbpl2 | -0.419
52 | GGCUGUUCGUGCAAGCCUATT against Bahcc1 | 0.544
53 | CCUGGACACGAUUUCAGAGTT against Rbm6 | 1.18
54 | GGGUCUAUCAGCUACAUCATT against Acsl6 | -1.28
55 | CCUGGAAACUAUUUUGAUGTT against Katnal2 | 0.0379
56 | GGCUGUGAAAAAACUAGAATT against Serpina1e | -0.359
57 | UAAAUACUUACCAGCUGGATT against Olfr1306 | 1.06
58 | GGACCAAGGGUUCAUAGCATT against Wdr35 | -0.137
59 | AUGGUAUACUAUUAUGCUGTT against Mup20 | 1.62
60 | GGAUGACCAAGAAUGGGAATT against Dap | 0.341
61 | CGUGCCUGCUCAAUUAAUUTT against 1700067P10Rik | 2.46 (active)
62 | ACUGUUUAAUCACUGUGGUTT against Olfr891 | -0.994
63 | GGAAUUCAUGAACUACUAUTT against Capsl | -2.07 (active)
64 | GGAGCAGGACGAGAAUCAATT against Cdkn1c | 3.62 (active)
65 | GGUGAUUCGUCAGAAGCUGTT against Gpr84 | -0.61
66 | GGACCACUUUUUCAGACUCTT against Ralgapa1 | 0.945
67 | GGCCAUGAUUGUGUUUCAGTT against Tspan8 | 1.76
68 | GGCCAGGAAAGAUACAGGATT against Rab3c | 0.486
69 | GCAUCAUACCACUGUGUUUTT against Obox1 | -1
